From the antibiotic and cytotoxicity screens of Wong et al. (2023)
Among all 39,000 compounds or so, about 3,300 (8.5%) were called active. This is one part of a sample in which actives are shown more often than they occur.

These molecules were tested on HepG2 (assay: cytotoxicity call (relative viability < 0.9)). Details: 10 µM.

| SMILES | cytotoxicity call |
| --- | --- |
| Cc1ccc(S(=O)(=O)Nc2ccc3c(c2)C(=O)N([C@@H](C)CO)C[C@H](C)[C@@H](CN(C)C(=O)Nc2ccc(F)cc2)OCCCC[C@@H](C)O3)cc1 | inactive |
| Nc1ncnc2c1ncn2[C@H]1O[C@@H](CO)[C@H](O)[C@@H]1S | inactive |
| O=C(CCCCCCC(=O)N/N=C/c1cccc(B(O)O)c1)NO | inactive |
| COc1ccc(CN(C)C[C@@H]2Oc3ccc(NC(=O)CCCN(C)C)cc3C(=O)N([C@H](C)CO)C[C@H]2C)cc1 | inactive |
| COc1ccc(S(=O)(=O)N(C)C[C@H]2Oc3ccc(N(C)C)cc3CC(=O)N([C@@H](C)CO)C[C@H]2C)cc1 | inactive |
| C[C@H]1CCCCO[C@@H](CN(C)Cc2ccc3c(c2)OCO3)[C@@H](C)CN([C@@H](C)CO)C(=O)c2cc(NC(=O)Nc3ccccc3)ccc2O1 | active |
| CCC(=O)N1CCC[C@H](C(=O)O)C1 | inactive |
| COc1cc(F)c(F)c(Nc2ccc(I)cc2F)c1NS(=O)(=O)C1(C[C@H](O)CO)CC1 | inactive |
| CC(=O)Nc1c(C)[nH]c2ncnn2c1=O | active |
| C[N+](C)(C)CCCCNC(=O)[C@H]1C[C@H]2C(=O)N3CCC[C@H]3C(=O)N2[C@H]1c1cccc(OCCO)c1 | active |
| C[C@@H]1CN([C@@H](C)CO)C(=O)c2cccc(NC(=O)C3CCCCC3)c2O[C@H]1CN(C)C(=O)Nc1cccc2ccccc12 | inactive |
| Cc1ccc(S(=O)(=O)N2C[C@@H](O)COC[C@H]3O[C@H](CC(=O)NCc4ccccc4Cl)CC[C@@H]32)cc1 | inactive |
| C[C@H]1CN([C@@H](C)CO)C(=O)Cc2cc(NC(=O)Cc3cn(C)c4ccccc34)ccc2O[C@@H]1CN(C)Cc1ccc(Cl)c(Cl)c1 | inactive |
| CO[C@@H]1CN(C)C(=O)c2ccc(NC(=O)c3cc(C)on3)cc2OC[C@@H](C)N(C(=O)C2CCC2)C[C@H]1C | inactive |
| CC(C)NC(=O)Nc1ccc2c(c1)CC(=O)N([C@@H](C)CO)C[C@@H](C)[C@@H](CN(C)C(=O)Nc1ccc3c(c1)OCO3)O2 | inactive |
| C[C@@H]1CCCCO[C@H](CN(C)S(C)(=O)=O)[C@H](C)CN([C@@H](C)CO)C(=O)c2cc(NS(C)(=O)=O)ccc2O1 | inactive |
| C[C@@H]1CN([C@@H](C)CO)C(=O)Cc2cc(NS(=O)(=O)c3ccc(F)cc3)ccc2O[C@@H]1CN(C)Cc1ccc(-c2ccccc2)cc1 | active |
| COC(=O)C[C@H]1CC[C@@H]2[C@H](COC[C@@H](O)CN2S(=O)(=O)c2ccccc2C)O1 | inactive |
| Cc1ccc(O)c(C(C)(C)C)c1 | inactive |
| C=CCNC(=O)[C@@H]1[C@H]2C(=O)O[C@H](c3ccccc3)[C@H](c3ccccc3)N2[C@H](c2ccccc2OCCO)[C@@]12C(=O)Nc1ccc(C#Cc3ccc(OC)cc3)cc12 | inactive |
| C[C@@H]1CN([C@H](C)CO)C(=O)c2cc(NC(=O)Nc3ccc(C(F)(F)F)cc3)ccc2O[C@@H](C)CCCCO[C@H]1CN(C)C(=O)C1CCCCC1 | inactive |
| C[C@@H]1CN([C@@H](C)CO)C(=O)Cc2cc(NS(=O)(=O)c3ccccc3)ccc2O[C@@H]1CN(C)Cc1ccc(Cl)c(Cl)c1 | active |
| Cc1noc(C)c1NC(=O)Nc1cccc2c1O[C@@H](CN(C)Cc1ccc(Cl)c(Cl)c1)[C@@H](C)CN([C@@H](C)CO)C2=O | inactive |

| SMILES | cytotoxicity call |
| --- | --- |
| CC(C)(C)[S@](=O)N1Cc2cc(C(=O)NCc3ccc4c(c3)OCO4)nc(-c3cccc(-c4ccncc4)c3)c2[C@@H]1CCO | inactive |
| C[C@@H]1CCCCO[C@@H](CN(C)CC2CCCCC2)[C@@H](C)CN([C@H](C)CO)C(=O)c2cc(NC(=O)C3CCCCC3)ccc2O1 | inactive |
| Cc1noc(C)c1NC(=O)Nc1cccc2c1O[C@H](CN(C)C(=O)Nc1ccc(C(F)(F)F)cc1)[C@@H](C)CN([C@@H](C)CO)C2=O | inactive |
| O=c1cn[nH]c(Nc2ccccc2)n1 | inactive |
| COc1cc([C@@H](O)CO)ccc1OS(=O)(=O)O | inactive |
| C[C@@H]1CN([C@H](C)CO)C(=O)Cc2cc(NC(=O)C3CC3)ccc2O[C@H]1CN(C)Cc1ccc2c(c1)OCO2 | inactive |
| C[C@@H]1CN([C@H](C)CO)C(=O)c2cc(NS(=O)(=O)c3ccc(F)cc3)ccc2O[C@H]1CN(C)CC1CC1 | inactive |
| CO[C@H]1CN(C)C(=O)c2cc(NC(=O)Nc3ccccc3F)ccc2OC[C@@H](C)N(Cc2ccccc2C(=O)O)C[C@H]1C | inactive |
| CC(C)NC(=O)N(C)C[C@H]1Oc2cc(C#Cc3cccc(F)c3)ccc2S(=O)(=O)N([C@@H](C)CO)C[C@H]1C | inactive |
| C[C@@H]1CCCCO[C@H](CN(C)S(=O)(=O)c2ccccc2)[C@@H](C)CN([C@H](C)CO)C(=O)c2cc(NS(=O)(=O)c3cn(C)cn3)ccc2O1 | inactive |
| Cc1noc(C)c1NC(=O)Nc1ccc2c(c1)C(=O)N([C@H](C)CO)C[C@H](C)[C@H](CN(C)Cc1ccc(Cl)c(Cl)c1)OCCCC[C@@H](C)O2 | inactive |
| C[C@@H]1CN([C@@H](C)CO)C(=O)c2cccc(NS(C)(=O)=O)c2O[C@H]1CN(C)C(=O)Nc1ccccc1 | inactive |
| O=C(Nc1ccc2c(c1)[C@@H]1C[C@@H](CC(=O)N3CCc4ccccc4C3)O[C@@H](CO)[C@@H]1O2)C1CCOCC1 | inactive |
| C[C@@H]1CCCCO[C@@H](CN(C)S(=O)(=O)c2ccc(Cl)cc2)[C@H](C)CN([C@H](C)CO)C(=O)c2cc(NS(=O)(=O)c3ccccc3)ccc2O1 | active |
| CCS(=O)(=O)NCc1nccc(N(C)C)n1 | inactive |
| COc1ccc2c3c([nH]c2c1)[C@H](CO)N(C[C@]13CCN(CCc2ccccc2)CC1)C(=O)CN1CCOCC1 | inactive |
| COc1ccc(NC(=O)N(C)C[C@H]2Oc3c(NC(=O)c4ccc(-c5nccs5)cc4)cccc3C(=O)N([C@@H](C)CO)C[C@@H]2C)cc1 | inactive |
| S=C1SCN(Cc2ccccc2)CN1Cc1ccccc1 | active |
| C[C@@H]1CN([C@@H](C)CO)C(=O)Cc2cc(NS(=O)(=O)c3ccc(Cl)cc3)ccc2O[C@H]1CN(C)Cc1ccc(C(F)(F)F)cc1 | inactive |
| C[C@H]1CCCCO[C@H](CN(C)C(=O)C2CCCCC2)[C@@H](C)CN([C@@H](C)CO)C(=O)c2cc(NC(=O)c3ccncc3)ccc2O1 | inactive |
| C[C@@H]1CN([C@@H](C)CO)S(=O)(=O)c2ccc(Br)cc2O[C@H]1CN(C)C(=O)c1ccccc1F | inactive |
| COc1cc2c(cc1OC)CN(C(=O)[C@H]1[C@@H]3C(=O)O[C@@H](c4ccccc4)[C@@H](c4ccccc4)N3[C@@H](c3ccccc3OCCO)[C@]13C(=O)Nc1ccc(C#CC4=CCCCC4)cc13)CC2 | inactive |
| C[C@@H]1CN([C@H](C)CO)S(=O)(=O)c2ccc(C#Cc3ccc(F)cc3)cc2O[C@@H]1CN(C)S(C)(=O)=O | inactive |

| SMILES | cytotoxicity call |
| --- | --- |
| Cc1ccc(S(=O)(=O)Nc2ccc3c(c2)C(=O)N([C@H](C)CO)C[C@@H](C)[C@@H](CN(C)CC2CCCCC2)OCCCC[C@@H](C)O3)cc1 | active |
| C[C@@H]1CN([C@@H](C)CO)C(=O)Cc2cc(NC(=O)Nc3ccc(C(F)(F)F)cc3)ccc2O[C@@H]1CN(C)C(=O)Nc1cccc2ccccc12 | inactive |
| COCC#Cc1cnc2c(c1)C(=O)N([C@@H](C)CO)C[C@@H](C)[C@@H](CN(C)C(=O)Nc1ccc(OC)cc1)O2 | inactive |
| C[C@@H]1CN([C@@H](C)CO)C(=O)Cc2cc(NC(=O)Nc3ccc(C(F)(F)F)cc3)ccc2O[C@H]1CN(C)C(=O)NC1CCCCC1 | inactive |
| COc1ccc([Si](C)(C)[C@@H]2[C@@H](CCO)O[C@]3(C(=O)N(Cc4ccccc4)c4ccc(N(C=O)c5ccccc5)cc43)[C@H]2C)cc1 | active |
| C[C@@H]1CN([C@@H](C)CO)C(=O)Cc2cc(NS(=O)(=O)c3ccc(F)cc3)ccc2O[C@H]1CN(C)Cc1ccc(Oc2ccccc2)cc1 | inactive |
| C[C@H](CO)N1C[C@H](C)[C@H](CN(C)C(=O)Nc2ccc(F)cc2)Oc2ncc(-c3cccc(C(F)(F)F)c3)cc2C1=O | inactive |
| Cc1nnc(N2CCC[C@]3(CN(C(=O)CO)CCO3)C2)o1 | inactive |
| CC(C)NC(=O)N(C)C[C@@H]1Oc2ccc(NC(=O)NC3CCCCC3)cc2CC(=O)N([C@H](C)CO)C[C@H]1C | inactive |
| COc1cc2ncnc(Oc3cccc(NC(=O)Nc4cc(C(C)(C)C(F)(F)F)on4)c3)c2cc1OC | inactive |
| COc1c2ccoc2cc2oc(=O)ccc12 | inactive |
| C[C@@H]1CN([C@@H](C)CO)C(=O)Cc2cc(NC(=O)CCCCCC(=O)Nc3ccccc3N)ccc2O[C@@H]1CN(C)Cc1ccc(-c2ccccc2)cc1 | active |
| COc1ccc(-c2c(C)oc3ccc(Cl)cc23)cc1 | active |
| Cc1ccc(N2CC[C@@H](CN)C2)cc1 | inactive |
| CO[C@@H]1CN(C)C(=O)c2cc(NC(=O)C3CC3)ccc2OC[C@H](C)N(C(=O)Cc2ccccn2)C[C@H]1C | inactive |
| O=C(O)c1ccc2nc(O)c(=O)[nH]c2c1 | inactive |
| C[C@H](CO)N1C[C@H](C)[C@@H](CN(C)C(=O)Nc2ccc(C(F)(F)F)cc2)Oc2c(NC(=O)Nc3cccc4ccccc34)cccc2C1=O | active |
| C[C@@H]1CN([C@H](C)CO)C(=O)c2cc(NC(=O)Nc3ccc(F)cc3)ccc2O[C@@H](C)CCCCO[C@H]1CN(C)Cc1ccc(Cl)c(Cl)c1 | active |
| Cc1ccc(S(=O)(=O)N(C)C[C@H]2Oc3ccc(NC(=O)Nc4ccc(C(F)(F)F)cc4)cc3CC(=O)N([C@H](C)CO)C[C@H]2C)cc1 | active |
| COc1ccc(CN(C)C[C@@H]2Oc3ccc(NC(=O)Nc4cccc5ccccc45)cc3C(=O)N([C@@H](C)CO)C[C@@H]2C)cc1 | inactive |
| COc1ccc(S(=O)(=O)N(C)C[C@H]2OCCCC[C@@H](C)Oc3ccc(NC(=O)CCCCCC(=O)Nc4ccccc4N)cc3C(=O)N([C@H](C)CO)C[C@H]2C)cc1 | inactive |
